For 40 sequences, PBM binding z-score results are on record in the supplement of paper PMC6555819.

One assay concerns RXRa DBDmut IVT, anti-RXR (DBD mutation: RXRa K156A/R161A, NR concentration 90 nM). Briefly: PBM binding z-score (relative to random genomic background probes); higher = stronger binding; sequences stand for … in GC…GCGATTGACAGCGTAGAATGAAGG
An outline of the steps: (§1)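 Antibodies against each partner of ligand-free nuclear receptor dimers (one per run) detected binding on custom Agilent 4×180K protein-binding microarrays after 1 h incubation. The double-stranded probes had 34-nt variable regions carrying direct-repeat seeds, single-nucleotide variants, half-site ablations and random human genomic background sequences. Binding z-scores, from regression-normalized fluorescence, use the random background probes as reference.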
CATTACGGGTCACGAGGTTATAGCACGACGAGCG showed a PBM binding z-score of 2.21.

Turning to ATCTCTAGGTAAAGTTCAGTTAAAGATCGATAGA, the PBM binding z-score is 1.68.

For CCTACGGGGCCATTCAGAGGTCATTGATCATATG, the PBM binding z-score was 2.13.

In turn, AGAATGAGGTTAATATCAGGGAAACAGAATACAT returned a PBM binding z-score of 1.22.

Take CCGACTGGGCCAAGGTCATTGATCAGTCAAAGCA: the PBM binding z-score turned out to be 1.4.

As for CCTCAGAGGACAGAAGGTCAGAGCTGTCCGCTTT, the PBM binding z-score came out at 0.625.

CGAACTAGGTCATCCAGGAAAGTGAATACATTGA gave a PBM binding z-score of 2.23.

ACTATTAGTTGAGACGAGTGCAACCGATAGGTTG gave a PBM binding z-score of 0.58.

Consider GCTTACGGGTCAAAGGTTATAGCGTGAATAGAAT, for which the PBM binding z-score stood at 2.22.

In turn, ACTATTAGTTGACTTAGGGCAACCGGTACGACGC registered a PBM binding z-score of 0.426.

With AGATTGAGGTTATACGTAGATCAGGGAAGAAAGT, the PBM binding z-score was 1.28.

CCTACTAGGTCAATGGTCAGCTAAAGCAGCTCGC yielded a PBM binding z-score of 1.71.

The sequence ATCTGTAGGTAACAAGTTCAGTGAAAGAGAGGAC returned a PBM binding z-score of 0.851.

CAAACTAGGTCAACAGGTCAAAGTCCGCTTCCCG returned a PBM binding z-score of 2.45.

With TCTCGGAGGACACGAAAGGTTAGAGCTCGACATC, the PBM binding z-score stood at 0.867.

In turn, GCTTGTATATCAAGGTTAAGAAAGACTAAGCTAA showed a PBM binding z-score of 0.464.

In the case of TCCGCTAGGTCAACGATGGTCAGCTAATCTGCTA, the PBM binding z-score was found to be 1.1.

As to CCTATGAGTTGACCATAAGGGCAACCGAAGCTCG, the PBM binding z-score was found to be 0.755.

Another assay relates to RXRa homodimer (NR concentration 180 nM). Described as above. A digest of the protocol: as §1
As for GCGACTAGGGCATCAGCAGGTTACCATAACTTAA, the PBM binding z-score is 0.47.

As for GATACAGTGTCAAGGCCAGAGTACGCGTATTGAT, the PBM binding z-score is 0.517.

GCGACTGGGGCATCAGCAGGTTTCCATAACTTAA came in with a PBM binding z-score of -0.0783.

CCGACTGGGGCATAAGGTTACCCTAAGCCAGCCC: the PBM binding z-score stood at 1.07.

Take AATACAGGGTCATCGTAGGCCAGCGTACGCACAG: the PBM binding z-score is 6.47.

GCGACTGGGGCATCAGCAGATTACCATAACTTAA showed a PBM binding z-score of -0.143.

Consider GGACCGAGGGCAAAGTTGATAGCATCTGTCGACG, for which the PBM binding z-score was determined as 2.15.

With CGGACTAGGTCATTGACAGGACAGTGAATAGTAA, the PBM binding z-score was found to be 2.38.

CGTCAAAGTTTAACTAAGGTAACGTAAAGCACGC returned a PBM binding z-score of 0.784.

ATATGTAGGTTAGCTGGGGTCATACAGACTAGGC registered a PBM binding z-score of 6.14.

As for GCGGCTAGGTCAACTGATGGTCAGCTAAAGCTCG, the PBM binding z-score is 2.84.

CAGCCTAGGTCATGGCCAGTATAGGAGGAACGTT showed a PBM binding z-score of 3.32.

CCTAGTTGGTCAAGGCCACACACGCTATAGGTAC showed a PBM binding z-score of 0.442.

In turn, CCTTACGGGTCAACGTTATAGCACGGGTGGTACG registered a PBM binding z-score of 5.03.

As to TCTTGTAGATCAAACAGGTTAAGAAAGCCTGAGT, the PBM binding z-score came out at 0.587.

Consider CCTAGTTGGTCAGGAGGTCACACTCCGGATATGA, for which the PBM binding z-score amounted to 5.04.

The sequence TCTAGCAGGCGAGAGGGTCACTCAAGAGGTACGG displayed a PBM binding z-score of 2.15.

CGAACGAGGGCATGAGTTGATAGCGAATGCCGAT had a PBM binding z-score of 1.09.

In turn, TCATATAGGTAAAAGGTGAAAGTAGGTGTGGTAA returned a PBM binding z-score of 3.34.

With ACAGACAGGTGAGTGAAGGTAGCTCAGCTGGACG, the PBM binding z-score was 0.135.

For the sequence CAAACTAGGTCACAGAGGTCAAAGACCGTGCGTA, the PBM binding z-score was found to be 7.71.

Turning to TGTCAAAGTTCAAAGGTAACGGAAGTATCCACAC, the PBM binding z-score came to 7.52.

The sequence CATTACGGGTCACGAGGTTATAGCACGACGAGCG displayed a PBM binding z-score of 8.02.

ATCTCTAGGTAAAGTTCAGTTAAAGATCGATAGA yielded a PBM binding z-score of 1.5.

For CCTACGGGGCCATTCAGAGGTCATTGATCATATG, the PBM binding z-score was 4.07.

For AGAATGAGGTTAATATCAGGGAAACAGAATACAT, the PBM binding z-score is 2.14.

CCGACTGGGCCAAGGTCATTGATCAGTCAAAGCA: the PBM binding z-score was 3.09.

Sequence CCTCAGAGGACAGAAGGTCAGAGCTGTCCGCTTT had a PBM binding z-score of 2.1.

Sequence CGAACTAGGTCATCCAGGAAAGTGAATACATTGA came in with a PBM binding z-score of 3.11.

ACTATTAGTTGAGACGAGTGCAACCGATAGGTTG yielded a PBM binding z-score of 0.199.

Sequence GCTTACGGGTCAAAGGTTATAGCGTGAATAGAAT had a PBM binding z-score of 9.28.

ACTATTAGTTGACTTAGGGCAACCGGTACGACGC: the PBM binding z-score is 0.446.

Consider AGATTGAGGTTATACGTAGATCAGGGAAGAAAGT, for which the PBM binding z-score came out at 2.2.

As to CCTACTAGGTCAATGGTCAGCTAAAGCAGCTCGC, the PBM binding z-score was found to be 2.26.

Sequence ATCTGTAGGTAACAAGTTCAGTGAAAGAGAGGAC came in with a PBM binding z-score of 0.902.

CAAACTAGGTCAACAGGTCAAAGTCCGCTTCCCG registered a PBM binding z-score of 5.98.

TCTCGGAGGACACGAAAGGTTAGAGCTCGACATC had a PBM binding z-score of 1.4.

As for GCTTGTATATCAAGGTTAAGAAAGACTAAGCTAA, the PBM binding z-score came to 0.746.

TCCGCTAGGTCAACGATGGTCAGCTAATCTGCTA displayed a PBM binding z-score of 2.23.

In the case of CCTATGAGTTGACCATAAGGGCAACCGAAGCTCG, the PBM binding z-score is 0.985.

The subject of another assay is THRa:RXRa (NR concentration 90 nM, RXRa partner concentration 90 nM). Described as above. An outline of the steps:
as §1
GCGACTAGGGCATCAGCAGGTTACCATAACTTAA returned a PBM binding z-score of 0.885.

Sequence GATACAGTGTCAAGGCCAGAGTACGCGTATTGAT displayed a PBM binding z-score of 0.471.

As to GCGACTGGGGCATCAGCAGGTTTCCATAACTTAA, the PBM binding z-score was -0.0527.

As for CCGACTGGGGCATAAGGTTACCCTAAGCCAGCCC, the PBM binding z-score turned out to be 1.79.

AATACAGGGTCATCGTAGGCCAGCGTACGCACAG registered a PBM binding z-score of 4.79.

For the sequence GCGACTGGGGCATCAGCAGATTACCATAACTTAA, the PBM binding z-score was -0.135.

Consider GGACCGAGGGCAAAGTTGATAGCATCTGTCGACG, for which the PBM binding z-score was 1.04.

CGGACTAGGTCATTGACAGGACAGTGAATAGTAA: the PBM binding z-score stood at 2.85.

CGTCAAAGTTTAACTAAGGTAACGTAAAGCACGC had a PBM binding z-score of 4.66.

ATATGTAGGTTAGCTGGGGTCATACAGACTAGGC gave a PBM binding z-score of 5.18.

GCGGCTAGGTCAACTGATGGTCAGCTAAAGCTCG showed a PBM binding z-score of 2.95.

The sequence CAGCCTAGGTCATGGCCAGTATAGGAGGAACGTT had a PBM binding z-score of 2.93.

On to CCTAGTTGGTCAAGGCCACACACGCTATAGGTAC, for which the PBM binding z-score came out at 1.07.

CCTTACGGGTCAACGTTATAGCACGGGTGGTACG: the PBM binding z-score is 2.36.

Sequence TCTTGTAGATCAAACAGGTTAAGAAAGCCTGAGT yielded a PBM binding z-score of 0.607.

In turn, CCTAGTTGGTCAGGAGGTCACACTCCGGATATGA came in with a PBM binding z-score of 3.4.

As to TCTAGCAGGCGAGAGGGTCACTCAAGAGGTACGG, the PBM binding z-score stood at 1.52.

CGAACGAGGGCATGAGTTGATAGCGAATGCCGAT yielded a PBM binding z-score of 1.09.

On to TCATATAGGTAAAAGGTGAAAGTAGGTGTGGTAA, for which the PBM binding z-score was 2.19.

ACAGACAGGTGAGTGAAGGTAGCTCAGCTGGACG had a PBM binding z-score of 0.263.

Sequence CAAACTAGGTCACAGAGGTCAAAGACCGTGCGTA registered a PBM binding z-score of 4.68.

With TGTCAAAGTTCAAAGGTAACGGAAGTATCCACAC, the PBM binding z-score amounted to 2.99.

CATTACGGGTCACGAGGTTATAGCACGACGAGCG returned a PBM binding z-score of 3.82.

In turn, ATCTCTAGGTAAAGTTCAGTTAAAGATCGATAGA gave a PBM binding z-score of 1.47.

The sequence CCTACGGGGCCATTCAGAGGTCATTGATCATATG yielded a PBM binding z-score of 3.72.

As to AGAATGAGGTTAATATCAGGGAAACAGAATACAT, the PBM binding z-score worked out at 2.36.

In turn, CCGACTGGGCCAAGGTCATTGATCAGTCAAAGCA returned a PBM binding z-score of 3.46.

Sequence CCTCAGAGGACAGAAGGTCAGAGCTGTCCGCTTT registered a PBM binding z-score of 1.95.

On to CGAACTAGGTCATCCAGGAAAGTGAATACATTGA, for which the PBM binding z-score was found to be 2.77.

ACTATTAGTTGAGACGAGTGCAACCGATAGGTTG registered a PBM binding z-score of 0.501.

In turn, GCTTACGGGTCAAAGGTTATAGCGTGAATAGAAT showed a PBM binding z-score of 3.83.

Regarding ACTATTAGTTGACTTAGGGCAACCGGTACGACGC, the PBM binding z-score came out at 1.47.

For AGATTGAGGTTATACGTAGATCAGGGAAGAAAGT, the PBM binding z-score amounted to 2.24.

For the sequence CCTACTAGGTCAATGGTCAGCTAAAGCAGCTCGC, the PBM binding z-score stood at 2.47.

For ATCTGTAGGTAACAAGTTCAGTGAAAGAGAGGAC, the PBM binding z-score stood at 1.26.

CAAACTAGGTCAACAGGTCAAAGTCCGCTTCCCG: the PBM binding z-score was determined as 3.78.

Take TCTCGGAGGACACGAAAGGTTAGAGCTCGACATC: the PBM binding z-score was 2.41.

As for GCTTGTATATCAAGGTTAAGAAAGACTAAGCTAA, the PBM binding z-score was 1.24.

Consider TCCGCTAGGTCAACGATGGTCAGCTAATCTGCTA, for which the PBM binding z-score is 3.06.

CCTATGAGTTGACCATAAGGGCAACCGAAGCTCG displayed a PBM binding z-score of 2.49.
